D3 antag = antagonists of human D3 dopamine receptor | D3R cells, DiscoveRx beta-arrestin luminescence, antagonist mode; active compounds read low | AID 652054 | 360,000 compounds, 2.5% hits | max response, negative = inhibition, %; in the data active = max response below about -50%; inconclusive = no clear call, values can overlap the other calls
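Cells plated overnight at 1500 cells/well, then exposed to library compounds with dopamine controls for 90 minutes at 37 degrees C. DiscoveRx reagent added for 30–60 minutes at room temperature; luminescence read, quantitative HTS format.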
D1 PAM = enhances dopamine response at the human D1 receptor. P21728. HEK293 TREx D1 cells, calcium flux, dopamine EC20 potentiation. potentiation, % at 10 µM. 360,000 compounds, 0.036% hits. AID 504651; in the data active = potentiation above about 30%
Target sequence (P21728 whole entry, looked up): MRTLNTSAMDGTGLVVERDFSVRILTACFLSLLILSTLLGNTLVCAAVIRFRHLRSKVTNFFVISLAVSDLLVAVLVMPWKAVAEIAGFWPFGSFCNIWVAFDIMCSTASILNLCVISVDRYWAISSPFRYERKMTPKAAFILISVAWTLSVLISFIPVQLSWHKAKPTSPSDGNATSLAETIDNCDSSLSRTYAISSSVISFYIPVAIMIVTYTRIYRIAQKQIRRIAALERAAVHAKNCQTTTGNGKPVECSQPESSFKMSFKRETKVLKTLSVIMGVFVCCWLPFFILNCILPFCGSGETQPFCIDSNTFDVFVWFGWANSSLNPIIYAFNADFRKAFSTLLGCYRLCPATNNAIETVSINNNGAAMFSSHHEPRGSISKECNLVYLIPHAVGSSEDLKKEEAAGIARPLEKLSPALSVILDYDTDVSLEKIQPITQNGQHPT
D1 antagonist = blocks dopamine activation of the human D1 receptor; P21728; HEK293 TREx D1 cells, calcium flux, dopamine EC80; active compounds read low; activity change, negative = inhibition, % at 10 µM; 360,000 compounds, 3.2% hits; in the data active = activity change below about -30%
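After overnight tetracycline induction at 30 C, force-coupled D1 HEK293 cells took up a no-wash calcium dye at room temperature. Compounds were added and monitored 180 s, and the response to EC80 dopamine was then recorded.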
DRD3 agonist = D3 dopamine receptor (human) agonism. P35462. D3R DiscoveRx beta-arrestin cells, luminescence, 90 min. max activation, %. 410,000 compounds, 0.58% hits; in the data active = max activation above about 30%
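Cells at 1500/well, incubated overnight, then treated with pinned compounds (dopamine as control) for 90 min at 37 degrees C. DiscoveRx reagent added for 30 - 60 minutes at room temperature; luminescence read.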
D1 ag = human D1 receptor agonism. P21728. 360,000 compounds, 1% hits. activation, % at 2 µM. HEK293 T-REx D1 cells, calcium flux, agonist mode; in the data active = activation above about 30%
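Agonism was scored from calcium flux recorded over 180 s (1 read/s) after pintool compound addition, following a 10-cycle baseline. Cells were inducible force-coupled HEK293 TREx D1, plated overnight at 30 C and loaded with no-wash calcium dye.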
Hits are given with their value; . = inactive; ? = inconclusive; / = not tested or not shown; ! = not active in a repeat. An excerpt weighted towards active compounds, which were near 6% of everything screened.

SMILES	D3 antag	D1 PAM	D1 antagonist	DRD3 agonist	D1 ag
COc1ccc(NC(=O)CCCn2c(=O)c3sccc3n(Cc3ccccc3)c2=O)cc1	.	.	-33.8	.	.
CCOc1ccc(C2c3c(oc4ccc(C)cc4c3=O)C(=O)N2CCCN(C)C)cc1 (configuration not stated)	/	.	.	.	.
CC(O)CNCCOc1ccccc1-c1ccccc1 (configuration not stated)	-80	.	/	.	.
COc1ccc(C(=O)C[n+]2cccc(Br)c2)cc1	?	.	.	.	.
CC(=O)Nc1ccc(NC(=O)c2ccc(CN3CCc4ccccc4C3)cc2)cc1	-55	.	.	.	.
Cc1ccc(NC(=S)NCc2ccc(F)cc2)c(C)c1	.	.	.	.	.
O=C(c1ccoc1)N1CCCC(N2CCN(c3ccc(F)cc3)CC2)C1 (configuration not stated)	.	.	.	.	.
Cc1nc2nc(NCc3ccccc3Cl)[nH]n2c(=O)c1Cc1ccccc1	/	.	.	.	.
Cc1ccc2oc(-c3ccc(Cl)c(NC(=O)c4ccc(OC(C)C)cc4)c3)nc2c1	/	.	.	.	.
COc1cccc(OC(=O)CSc2nnc(-c3ccc4c(c3)OCO4)o2)c1	/	.	.	.	.
CCCn1c(-c2nonc2N)nc2ccccc21	.	.	-62	.	.
Fc1ccc(-c2csc3ncnc(N4CCN(c5ccccc5)CC4)c23)cc1	.	.	.	.	.
COc1ccccc1C(=O)Nc1ccc2oc(-c3cccc4c(Br)cccc34)nc2c1	/	.	.	.	.
COC(=O)c1ccccc1NC(=O)CSc1nc2ccccc2nc1Cc1ccc(F)cc1	/	.	.	.	.
COc1ccc(OC)c(-n2c(-c3cc(-c4ccc(F)cc4)n[nH]3)n[nH]c2=S)c1	-81	.	.	.	.
Cc1ccccc1OCCOC(=O)c1ccc(S(=O)(=O)N2CCCC2)cc1	.	.	-30.8	.	.
Cc1ccc(S(=O)(=O)n2nc(OC(=O)c3c(-c4ccccc4Cl)noc3C)cc2N)cc1	-57.7	.	.	.	.
C/C(N)=C(/C#N)C(=O)CSc1nnnn1-c1ccc(C)cc1	.	.	-44	.	.
O=c1[nH]c(-c2ccccn2)nc2ccccc12	-74	.	.	.	.
Cc1ccc(NC(=O)CN(C)C(=O)COc2cc(F)ccc2[N+](=O)[O-])cc1	-53	.	.	.	.
CC(O)[C@@H]1NC(=O)[C@H](Cc2ccccc2)NC(=O)[C@H](C(C)O)NC(=O)[C@H](CCCCN)NC(=O)[C@H](Cc2c[nH]c3ccccc23)NC(=O)[C@H](Cc2ccccc2)NC(=O)[C@H](Cc2ccccc2)NC(=O)[C@H](CC(N)=O)NC(=O)[C@H](CCCCN)NC(=O)[C@@H](NC(=O)CNC(=O)[C@H](C)N)CSSC[C@@H](C(=O)O)NC(=O)[C@H](CO)NC1=O (some centres not stated)	/	/	/	.	/
CCOc1ccc(CNC(=O)Cn2nc(C)c3c(C)n(-c4ccc(C)cc4)nc3c2=O)cc1	.	.	-50!	.	.
CC1CCc2onc(C(=O)N3CCN(c4cccc(C(F)(F)F)c4)CC3)c2C1 (configuration not stated)	/	.	.	.	.
COc1cccc(-n2c(SCC(=O)Nc3cccc(C)c3)nc3c([nH]c4ccccc43)c2=O)c1	/	.	.	.	.
O=C(c1cccc(Cl)c1)N(Cc1cccc(F)c1)C1CCS(=O)(=O)C1 (configuration not stated)	/	.	.	.	.
SMILES	D3 antag	D1 PAM	D1 antagonist	DRD3 agonist	D1 ag
Cc1cccc(C)c1NC(=O)CNC(=O)c1ccccc1	.	/	-31	.	.
COc1ccccc1NC(=S)NC(=O)Cc1ccc(Cl)cc1	.	.	-43	.	57
CCOC(=O)C1CCN(C(=O)CCNS(=O)(=O)c2ccc(C)cc2)CC1	.	.	.	.	.
CCOC(=O)C1CCCN(C(=O)c2ccc(-c3ccccc3)cc2)CC1 (configuration not stated)	.	/	/	.	/
N#CC1c2ccccc2C=CN1C(=O)N(c1ccccc1)c1ccccc1 (configuration not stated)	?	/	/	.	/
Cc1ccc(CNC(=O)C(C)OC(=O)c2ccco2)cc1 (configuration not stated)	.	.	.	.	.
CCOC(=O)c1c(CSC(=N)N)n(-c2ccc(C)cc2)c2cc(Br)c(OC(C)=O)cc12	.	.	.	.	39
Cc1cc(C)n(-c2nc(SCCN(C)C)c3c4c(sc3n2)CCCC4)n1	-71	.	.	.	.
O=C(Nc1ccc(Cl)cc1)N1CCC(c2nc(-c3cccs3)no2)CC1	.	.	-46	.	.
CC(C)C[C@@H](CN1CCC[C@H]1CN1C(=O)C(=O)NC[C@@H]1Cc1ccc(O)cc1)N1C[C@H](Cc2ccc(O)cc2)N(CCc2ccccc2)C(=O)C1=O	.	/	/	.	/
O=C(Nc1c(-c2ccccc2)[nH][nH]c1=O)c1ccc2c(c1)OCO2	.	/	/	.	/
CCc1ccc(Nc2n[n+](-c3ccccc3)c(-c3c(Cl)cccc3Cl)s2)cc1	.	.	-69.1	.	92.5
CCOc1cc(OCC)cc(C(=O)NCCN2CCC(n3c(=O)[nH]c4ccccc43)CC2)c1	-95	/	/	.	/
CC(C)[C@H](NC(=O)[C@@H]1Cc2c([nH]c3ccccc23)C2c3ccccc3C(=O)N21)C(=O)N1CCC[C@@H]1C(=O)O (some centres not stated)	.	.	.	40	.
CC(C)NC(=O)/C(=C\c1cccc([N+](=O)[O-])c1)NC(=O)c1ccccc1	-107.1	.	.	.	.
CCCCn1c(SCC(=O)N2CCN(c3ccccc3)CC2)nc2ccsc2c1=O	.	.	.	35	.
O=C(C[n+]1ccc(C(=O)c2ccccc2)cc1)Nc1cccc([N+](=O)[O-])c1	-95	/	/	.	/
O=C(NC(=S)N1CCCCCC1)c1ccccc1	.	.	.	.	.
COc1ccc(OC)c(NC(=O)c2nc(S(=O)(=O)Cc3ccccc3)ncc2Cl)c1	-104.1	.	.	.	.
O=[N+]([O-])c1cccc(NC(=S)Nc2nc(-c3ccc(Cl)cc3Cl)cs2)c1	/	.	-30.8	/	.
CCCCNC(=O)c1onc(CSc2ccncc2)c1C(=O)NCCCC	.	.	.	59	.
COc1cc(OC)c2c(-c3ccccc3)cc(=O)oc2c1C(CCN1CCCC(C)C1)c1ccc2c(c1)OCO2 (configuration not stated)	-69.8	.	.	.	.
COc1cc(CNC2CCCC2)c(Br)cc1OC1CCCC1	.	.	-30	.	.
CC(=O)N1CCN(C(=O)CCc2c[nH]c3ccccc23)CC1	.	.	-34	.	.

Compound activity as filed in PubChem.
